# The list is not random: actives were taken first. Their share in the collection is about 4.6%.
# SKKanGAS inh: inhibitors of SKKanGAS S. pyogenes growth in kanamycin (SK-promoter or general growth effect); BacTiter-Glo, 6 h; 1.3% of 300,000 active; AID 1662; inhibition, % at 7.5 µM;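 active means mean replicate score, as percent of positive control median, at least 50; inconclusive means mean below 50 but one replicate at or above 50; inactive means mean and every replicate below 50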;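 further: strain carries kanamycin resistance gene driven by streptokinase promoter and grows in 40 µg/ml kanamycin; loss of luminescence reflects streptokinase promoter inhibition or plain growth inhibition; 0% = median of DMSO wells and 100% = positive control at its reference dose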
# PfHsp90 yeast 2: reduces growth (ATP signal) of yeast expressing P. falciparum Hsp90; S. cerevisiae expressing PfHsp90, BacTiter-Glo ATP, 48 h; yeast lacking PDR1 and PDR3 efflux regulators; inhibition, % at 9.4 µM; 0.32% of 310,000 active;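 active means every replicate shows inhibition above about 80%, whatever the replicate mean, limit read from the data; inconclusive means mean inhibition reaches the set limit but some replicate falls short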;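 further: 0% = DMSO neutral controls and 100% = 20 µM radicicol positive controls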
# TIM10 inh: growth inhibitors of TIM10 yeast strain; S. cerevisiae TIM10 strain growth, BacTiter-Glo luminescence, 24 h; inhibition, % at 10 µM; 1.4% of 330,000 active; AID 463195;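 active means inhibition of 40% or more at the single tested concentration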;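 further: wild-type TIM10 isogenic control strain grown at permissive 25 °C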
# NALP3 yeast inh: NALP3 inhibition in yeast | Yeast reconstituted NLRP3/ASC/caspase-1, beta-gal luminescence, 24 h | inhibition, % at 10 µM | 0.39% of 330,000 active;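 active means inhibition of 50% or more; inactive means inhibition below 50%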;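 further: plate controls were induced DMSO wells for no effect and uninduced yeast grown without galactose for full effect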
# tim23-1 inh: inhibits growth of tim23-1 mutant yeast | S. cerevisiae tim23-1 growth, BacTiter-Glo luminescence, 24 h | inhibition, % at 20 µM | 1.3% of 330,000 active | AID 463212;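 active means growth inhibition of the mutant yeast at or above 50%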;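 further: temperature-sensitive mutant grown at 25 °C; plate controls were DMSO-treated mutant yeast for no effect and medium wells lacking yeast for full effect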
# tim10-1 inh: tim10-1 yeast growth inhibition; 2.2% of 330,000 active; AID 463190; inhibition, % at 20 µM; S. cerevisiae tim10-1 ts strain growth, BacTiter-Glo, 24 h;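 active means inhibition of at least 40%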;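 further: mutant grown at 25 °C; 0% = DMSO wells with yeast and 100% = wells holding no yeast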
# tim23-1 conf: tim23-1 yeast growth inhibition, confirmed | shares compounds with tim23-1 inh | S. cerevisiae tim23-1 growth, BacTiter-Glo luminescence, 24 h | inhibition, % at 20 µM | 83% of 4,400 active;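 active means inhibition above about 39% in either of two replicate wells at 20 µM, limit read from the data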;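 further: temperature-sensitive tim23-1 mutant grown at 25 °C; 0% = DMSO wells with yeast and 100% = medium wells without yeast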
# Numbers without * were called inactive; ? = inconclusive; / = no result given.
SMILES,SKKanGAS inh,PfHsp90 yeast 2,TIM10 inh,NALP3 yeast inh,tim23-1 inh,tim10-1 inh,tim23-1 conf
Cc1ccc2c(Cl)c(C)c(N3CCCCC3)nc2n1,-0.3,-22.8,17.1,25.4,67.4*,27.5,57.7*
COc1ccc([C@H]2CC(=O)C=C(c3ccc(SC)cc3)C2)cc1,/,8.2,1.7,15.3,-1.1,2.0,/
Oc1ccc(/C=N/Nc2cccc(Cl)n2)c(O)c1,-1.5,1.1,4.2,37.8,56.0*,-48.6,44.0*
O=C(CSc1cccc[n+]1[O-])Nc1ccccc1Oc1ccccc1,6.7,-22.4,32.3,-18.9,69.5*,37.0,76.2*
CCn1c(=O)c2c(nc(SCC(=O)NC3CCCC3)n2C)n(C)c1=O,-0.2,-6.1,2.9,10.3,-0.2,-16.7,/
Cc1ccc2c(c1)N(CC(=O)NC1CCCC1)C(=O)c1cccnc1O2,11.3,/,-0.7,6.2,-10.0,-23.7,/
C#CCSc1nncn1C(=O)/C=C/c1ccccc1,-17.2,/,12.3,-0.4,52.1*,35.4,76.8*
O=C(N=C1SC2CS(=O)(=O)CC2N1CCc1ccccc1)C1CC1 (stereo unspecified),0.6,-0.5,0.5,12.1,10.7,19.6,/
O=C(c1ccc(N2C(=O)c3ccccc3C2=O)cc1)N1CCCCC1,-3.2,-1.8,13.2,6.6,15.7,-3.3,/
O=Cc1cc2cc3c(cc2nc1Cl)OCCO3,1.4,/,13.2,1.9,72.6*,14.6,51.6*
CCCCCCn1c(=O)c(-c2ccccc2)c(O)c2ccccc21,-2.7,/,1.8,22.4,50.1*,11.6,43.6*
Cc1[nH]nc(SCC(=O)NCc2ccc(Cl)cc2)c1[N+](=O)[O-],-1.8,16.7,12.7,6.1,7.2,16.2,/
COc1ccc2c(=O)c3c(=O)n(Cc4ccco4)c(-c4ccccc4)nc3oc2c1,17.8,/,32.1,7.4,59.0*,33.1,39.3*
CC(C)(C)OC(=O)N1CCC(Cc2cc(-c3cccc(Br)c3)no2)(C(=O)O)CC1,9.3,-34.5,9.4,1.8,23.5,5.3,/
CCOc1ccc2oc(C(=O)Nc3ccc4c(c3)OCO4)c(C)c2c1,16.5,-6.6,11.9,32.8,95.3*,-5.8,17.2
O=C(Nc1cccc(Br)c1)C1CCCC1,-4.3,/,32.9,40.6,64.5*,8.4,62.5*
CCCCCC(C)n1[nH]c(=O)cc1N (stereo unspecified),-6.4,3.8,11.7,-7.4,9.7,-7.6,/
CC1(c2ccccc2)CC(C)(C)N2C(=O)C(=O)c3cccc1c32 (stereo unspecified),-1.9,/,-4.3,2.9,60.9*,38.4,56.5*
CN1CCCC2(CCCN(Cc3nc(Cc4cccc(C(F)(F)F)c4)no3)C2)C1 (stereo unspecified),-1.4,2.0,-1.0,9.1,19.8,6.6,/
CCn1cnc2cc(NCc3ccc(Br)cc3)ccc21,21.1,/,20.1,43.2,53.4*,19.0,66.2*
NC(=O)CC(NC(=O)Cc1ccc(Br)cc1)c1ccc(N2CCC(N3CCCCC3)CC2)c([N+](=O)[O-])c1 (stereo unspecified),12.9,3.8,12.6,11.1,15.3,4.9,/
S=C(Nc1ccc(Cl)cc1)NC1CCCCC1,-13.8,1.2,3.1,41.7,23.0,7.4,/
CNC(=S)N/N=C/c1ccc(-c2ccc(C(=O)O)cc2)o1,28.5,58.8,27.6,1.8,50.2*,30.7,43.6*
CCOC(=O)C1=C(C2=CCCCC2)c2ccc(OC)cc2N(S(=O)(=O)C(F)(F)F)C1C(=O)OCC (stereo unspecified),/,-15.4,24.6,/,53.2*,35.8,39.5*
O=C(NCC1COc2ccccc2O1)c1ccc(NC(=O)c2ccco2)cc1 (stereo unspecified),-3.6,-20.8,32.9,5.8,58.4*,36.5,53.3*
SMILES,SKKanGAS inh,PfHsp90 yeast 2,TIM10 inh,NALP3 yeast inh,tim23-1 inh,tim10-1 inh,tim23-1 conf
Cc1ccc(C(=O)N/N=C/c2nc3ccccc3n2C)cc1,-10.0,8.9,5.9,14.1,53.6*,28.2,38.8*
CCOc1ccc2nc(COC(=O)c3cccc([N+](=O)[O-])c3)c(C(C)=O)[n+]([O-])c2c1,4.9,/,2.5,21.4,23.3,-2.2,/
CN(Cc1ccccc1)C(=S)NC(=O)c1cccs1,22.1,-32.1,23.5,34.3,50.9*,33.3,36.3
C/C(=C\c1ccc2c(c1)OCO2)C1Nc2cccc3cccc(c23)N1,/,0.2,22.4,5.3,51.5*,30.7,47.2*
Cc1ccc(C)c(OCC(=O)Nc2ccncc2)c1,4.7,12.6,-13.8,16.3,8.4,-17.7,/
COc1ccc(NC(=S)NC2CC3CCC2C3)c(OC)c1 (stereo unspecified),-6.9,-7.3,26.5,2.3,63.5*,22.1,10.7

# Screens (PubChem BioAssay)
